Source: PubChem BioAssay AID777 (Sanford-Burnham Center for Chemical Genomics, 2007)
Screen size: about 96,000 compounds; about 19,000 (20%) were called active. A selection follows. Values without a mark were called inactive.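 How the source made its calls: active means blocking of liver enzyme CYP2C9 beyond about 50% at 5 µM (limit read from the data); inactive means the rest.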

biological target: Cytochrome P450 2C9 (Homo sapiens) (UniProt P11712); assay: blockers of cytochrome P450 2C9 activity – biochemical, luminescence, ADME assay, primary screen (AID 777); conditions: CYP2C9 Supersomes, luciferin-H conversion, at 5 µM, stronger effect = higher value
Sequence (P11712 whole entry, looked up): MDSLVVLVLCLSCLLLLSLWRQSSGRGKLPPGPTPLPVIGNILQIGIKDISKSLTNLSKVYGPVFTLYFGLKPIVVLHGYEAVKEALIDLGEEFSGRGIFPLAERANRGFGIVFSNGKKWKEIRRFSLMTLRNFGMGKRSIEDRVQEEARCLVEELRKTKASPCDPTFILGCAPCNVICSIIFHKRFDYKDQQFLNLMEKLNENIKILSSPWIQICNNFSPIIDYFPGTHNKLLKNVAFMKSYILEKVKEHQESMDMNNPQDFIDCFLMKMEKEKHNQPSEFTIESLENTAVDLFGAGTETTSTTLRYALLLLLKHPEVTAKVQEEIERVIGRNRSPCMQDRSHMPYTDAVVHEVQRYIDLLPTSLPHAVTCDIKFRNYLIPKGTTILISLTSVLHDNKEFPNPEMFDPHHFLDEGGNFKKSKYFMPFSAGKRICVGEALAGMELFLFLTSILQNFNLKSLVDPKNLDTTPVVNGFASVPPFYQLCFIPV

| SMILES | inhibition |
| --- | --- |
| O=C(Cn1cnc2c(nnn2-c2ccccc2)c1=O)N1CCC(Cc2ccccc2)CC1 | -30.4% |
| Cn1c(Cc2cccc3ccccc23)nnc1SCC(=O)N1CCN(c2cccc(Cl)c2)CC1 | -15.6% |
| CC1(C)CC(CC(=O)O)C(=O)O1 (configuration not stated) | 4.1% |
| CC1CN(Cc2nc3c(c(=O)n(C)c(=O)n3C)n2Cc2cccc(Cl)c2)CC(C)O1 (configuration not stated) | 28% |
| COc1ccc(NS(=O)(=O)c2ccc(NC(=S)NC(=O)CC(C)C)cc2)cc1 | 54.8% (active) |
| COC(=O)c1cc(C(=O)OC)cc(N2C(=O)CC(N3CCN(c4ccccc4)CC3)C2=O)c1 (configuration not stated) | 49% |
| CCc1cc2c(=O)c(-c3ccon3)c(N)oc2cc1OC | 0.5% |
| CCC(C)(C)n1nnnc1CN1CCN(c2nc3ccc(C)cc3cc2C#N)CC1 | 8.7% |
| O=C(NCC1CCCO1)c1ccc2ccccc2n1 (configuration not stated) | -36.5% |
| O=S(=O)(c1cccc(S(=O)(=O)N2CCC(n3nnc4ccccc43)CC2)c1)N1CCCCC1 | 88.3% (active) |
| c1ccc2c(C[n+]3csc4ccccc43)cccc2c1 | 76.7% (active) |
| O=C1c2ccccc2C(=O)N1CCC(c1ccccc1)c1ccco1 (configuration not stated) | 40.2% |
| Cc1ccc(Cc2cncc(O)c2)cc1S(=O)(=O)O | 0.1% |
| Cn1c(=O)c(C(=O)Nc2ncccn2)c(O)c2ccccc21 | -24.6% |
| Cc1nn(C)c(Oc2ccccc2)c1CCNS(=O)(=O)c1ccc(F)cc1 | 49.8% |
| COc1ccc(Cn2nnc3c(=O)[nH]c(C4CCN(C(=O)c5ccccc5Cl)CC4)nc32)cc1 | 79.7% (active) |
| Cc1ccc2oc(=O)c3cnn(CC(=O)N4CCCCCC4)c3c2c1 | 4.4% |
| Cc1ccccc1S(=O)(=O)Cc1ccc(C(=O)NCCN2CCCCC2C)o1 (configuration not stated) | 11.1% |
| Cc1ccc(S(=O)(=O)n2cnc3ccccc32)c(C)c1 | -7.6% |
| Clc1ccc(-c2cc(COc3ccccc3)no2)cc1Cl | -0.8% |
| COc1ccc(-c2nnn(Cc3nc(N)nc(N4CCCCC4)n3)n2)cc1 | 17.3% |
| Cc1nn(C)c(Oc2ccccc2)c1[N+](=O)[O-] | 29.1% |
| O=c1cc(Cn2nnc(-c3ccc(Cl)cc3)n2)nc2sccn12 | 63.5% (active) |
| N#CC1=C(N)Oc2cc(O)ccc2C1C1CCCCC1 (configuration not stated) | 44.8% |
| Oc1ccc(-c2onc3ccc(Cl)cc23)cc1 | 90.2% (active) |
| CCCN(CCC)C(=O)C1c2ccccc2Oc2ccccc21 | 53.1% (active) |

| SMILES | inhibition |
| --- | --- |
| COc1ccc(-c2nn(-c3ccccc3)cc2C(=O)Nc2nc(CC(C)=O)ns2)cc1 | 10.8% |
| C=CCNC(=O)c1cc(-c2ccccc2O)on1 | -48.2% |
| CSc1ccc(S(=O)(=O)Nc2cccc(F)c2)cc1 | 93.8% (active) |
| CCC(C)NC(=O)C1CCCN(C(=O)NC2CCCCC2)C1 (configuration not stated) | 19.9% |
| CCC(=O)NC(NCC1CCCO1)C(Cl)(Cl)Cl (configuration not stated) | 15.6% |
| CCCN1CCN(C(=O)Cn2ncc3ccccc32)CC1 | 1% |
| O=c1[nH][nH]c(C(F)(F)F)c1C=NCc1ccccc1Cl | 55.5% (active) |
| OCCNc1nc2ccccc2n1-c1ncnc2sc3c(c12)CCC3 | 16.9% |
| COC(=O)Cn1cc(C(=O)c2cccs2)c2ccccc21 | 25.3% |
| C=CCOc1c2ccc(C(=O)N(CC)c3ccc(OC)cc3)cc2nn1C | 47.3% |
| CN(c1cccc(NC(=O)Nc2ccc(Cl)cc2)c1)S(C)(=O)=O | 30.6% |
| CCC(C(=O)NCc1ccc(OC)cc1)n1nc(C)n2c(cc3occc32)c1=O (configuration not stated) | 82.8% (active) |
| CN1C(=O)c2ccc(NC(=O)c3c(F)c(F)c(F)c(F)c3F)cc2C1=O | -24% |
| O=C(NCc1ccco1)c1nc(-c2ccccc2)n(-c2ccccc2)n1 | 51.3% (active) |
| Cc1cc(N2CCCC2=O)cc(C)c1S(N)(=O)=O | -21.5% |
| CCc1nnc(NC(=O)c2ccc(S(=O)(=O)NC3CCCCC3)cc2)s1 | 20.2% |
| O=C(N/N=C/c1ccc(O)c(O)c1)C1c2ccccc2Oc2ccccc21 | 55.2% (active) |
| Cc1cccc2nc(CNc3ccc(F)cc3)cn12 | 38.8% |
| C=CCn1c(COc2ccccc2)nnc1SCC(=O)NCC(=O)OCC | -5.6% |
| O=C(CSc1nc2ccccc2[nH]1)c1cccs1 | 29.8% |
| O=C(CN1CCOCC1)Nc1c2c(nc3c1CCC3)CCC2 | -11.6% |
| CS(=O)(=O)N(CC(=O)N1CCN(c2ccc(F)cc2)CC1)C1CCCCC1 | 21.6% |
| CCCc1ccc(-c2csc(NC(=O)Cc3cccs3)n2)cc1 | 42.2% |
| Cn1c(=O)n(C)c2cc(CNc3ccc(N4CCOCC4)c(C(=O)O)c3)ccc21 | -13.6% |
| CCOc1c(Cl)cc(/C=N/O)cc1OC | -30% |
| CCOC(=O)C1CCN(C(=O)c2oc3ccc(S(=O)(=O)N4CCCCCC4)cc3c2C)CC1 | 53.6% (active) |

| SMILES | inhibition |
| --- | --- |
| Cc1[nH]n(-c2cccc(Cl)c2)c(=O)c1/C=N/n1c(C)nc2ccccc2c1=O | 70.7% (active) |
| CC(=O)c1cccc(NC(=O)N2CCCC2C(=O)NCCC(C)C)c1 (configuration not stated) | 9.2% |
| Cc1cc(C(=O)OCC(=O)Nc2ccc(F)c(F)c2)c(C)o1 | 61.2% (active) |
| COc1ccc2[nH]cc(/C=C(/C#N)S(=O)(=O)c3ccccc3)c2c1 | 95.4% (active) |
| CCOc1ccc(NC(=O)N(CC(C)C)CC(C)C)cc1 | 6.8% |
| O=C(CSc1n[nH]c(-c2cccnc2)n1)Nc1ccnc2ccccc12 | 91.5% (active) |
| CCOc1cc(/C=C2/N=C(c3ccc(C(C)(C)C)cc3)OC2=O)cc(Cl)c1OS(C)(=O)=O | 30.3% |
| COC(=O)C1CCN(CC(N)=O)CC1 | -11.4% |
| CC(=O)Nc1ccc(N2CCOCC2)c(C(=O)Nc2cccc(C)c2)c1 | 49.6% |
| Cc1cc(NC(=O)CCC(=O)N(c2cccc(F)c2)C(C(=O)NC2CCCC2)c2ccncc2)no1 (configuration not stated) | 77.9% (active) |
| N#CCSc1nc2ccc(N3CCOCC3)cc2c(=O)n1CCc1ccccc1 | 30.9% |
| Cc1ccc2oc(=O)c3cnn(CC(=O)N(Cc4ccco4)C4CCCCC4)c3c2c1 | 19.5% |
| CCS(=O)(=O)c1ccc2oc(SCC(=O)N3c4ccccc4CC3C)nc2c1 (configuration not stated) | 46.1% |
| S=C1SCN(CCN2CCOCC2)CN1Cc1ccccc1 | 22.3% |
| CCC(C)(C)c1ccc(Oc2ccc(NC(=O)COC(=O)C3=COCCO3)cc2)cc1 | 76.1% (active) |
| CCCNC(=O)NCc1ccc(N2CCCC2=O)cc1 | 17.2% |
| C/C(=N\NC(=O)c1ccccc1C)c1ccc(N2CCOCC2)cc1 | -40.9% |
| CC1CCCN(C(C(=O)Nc2ccc(C(C)C)cc2)c2ccc3c(c2)OCO3)C1 (configuration not stated) | 16.7% |
| O=C(Nc1ccncc1)c1c(F)cccc1F | 40.2% |
| Cc1ccnc(N2CCC(C(=O)NC3CCCCCC3)CC2)n1 | -45.1% |
| Cc1cc(C(F)(F)F)n2ncc(-c3ccccc3)c2n1 | 0.4% |
| O=C(NCc1cn2ccsc2n1)Nc1cccc(Cl)c1 | -17.8% |
| O=C1c2cccc3cccc(c23)N1CN1CCN(c2ccccn2)CC1 | -43% |
| COc1ccc(C(=O)N(CCN2CCOCC2)CC(=O)NC2CCCC2)cc1OC | -13.4% |
| O=C(O)CSc1nccn1-c1cccc(Cl)c1 | 57.5% (active) |
| N#Cc1ccc(OCCN2C(=O)NC3(CCSC3)C2=O)cc1 (configuration not stated) | -24.2% |

| SMILES | inhibition |
| --- | --- |
| O=S(=O)(c1ccc(OCC(O)CN2CCN(c3ccccc3Cl)CC2)cc1)N1CCOCC1 (configuration not stated) | 28.3% |
| O=C(CSc1ccccc1)Nc1ccc(NC(=O)c2ccco2)cc1 | 42.7% |
| Cc1ccc(NC(=S)NC2CCCC2)cc1 | 29.5% |
| O=C(CN1C(=O)C2C3C=CC(C3)C2C1=O)NCC1COc2ccccc2O1 (configuration not stated) | -1.1% |
| COc1ccccc1Nc1ncnc2c1oc1ccccc12 | 19.7% |
| Cc1cc(Nc2ccccc2)nc(N)n1 | -6.6% |
| O=C(CCS(=O)(=O)Cc1ccccc1F)NCCCN1CCCCC1 | -0.3% |
| Cc1ccccc1Nc1nnc(C)c(=O)[nH]1 | 2.7% |
| CC(=O)Nc1ccn(Cc2c(F)cccc2Cl)n1 | 6.2% |
| O=C(Nc1ccc(Oc2ccccc2)cc1)c1ccco1 | 24.3% |
| CC(=O)c1sc2nc(SCC(=O)N3CCCCC3)[nH]c(=O)c2c1C | 95.6% (active) |
| CCOc1nc(OCC)nc(-n2cc(-c3ccccc3)nn2)n1 | 15.3% |
| N#Cc1c(C(F)(F)F)cc(-c2ccccc2)nc1SCC(=O)N1CCOCC1 | -15.6% |
| O=S(=O)(N1CCOCC1)N1CCN(c2ccccc2F)CC1 | 17.2% |
| COc1ccc(-n2nnc3c(=O)n(CC(=O)N4CCC(Cc5ccccc5)CC4)cnc32)cc1 | 17.9% |
| COC(=O)c1c(C)c(C)nc(N)c1C#N | -10.8% |
| CCOC(=O)N1CCN(C(=O)COc2ccc(Cl)cc2C)CC1 | -15.4% |
| Cc1cc(C)nc(NC2=NCC(=O)N2c2ccc(Cl)cc2)n1 | -8.5% |
| O=C1c2cccc3cc(Br)cc(c23)C(=O)N1Nc1ccccc1 | -74% |
| Oc1ccccc1CNc1ncc(Br)cc1Br | -39.9% |
| O=C(c1cc(-c2ccc(O)cc2)on1)N1CCCc2ccccc21 | 55.3% (active) |
| Cc1cc2ncn(CCCCOc3ccccc3)c2cc1C | 27.5% |
| CCOC(=O)C(C)Oc1cccc2c(=O)n(CC(=O)N3CCc4ccccc43)ccc12 (configuration not stated) | 9% |
| O=C(Nc1c2c(nn1-c1ccc(F)cc1)CS(=O)C2)C12CC3CC(CC(C3)C1)C2 (configuration not stated) | 14.4% |
